In the library only some 5.1% were active in any assay of this set; here they are far more common.
KCC2 mod – modulates chloride dependent transport by human KCC2. Q9H2X9. KCC2 cells, thallium flux FluoZin-2 fluorescence. B-score of Tl+ flux slope (higher = more flux/activation; lower = inhibition) at 10 µM. 190,000 compounds, 2.2% hits;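 active = thallium flux slope and its plate-corrected score both differing from the plate sample mean at a set confidence after two filtering rounds, in either direction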;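 also: slope of fluorescence scaled to starting intensity during 10 to 20 s after thallium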
Target sequence (Q9H2X9 whole entry, looked up): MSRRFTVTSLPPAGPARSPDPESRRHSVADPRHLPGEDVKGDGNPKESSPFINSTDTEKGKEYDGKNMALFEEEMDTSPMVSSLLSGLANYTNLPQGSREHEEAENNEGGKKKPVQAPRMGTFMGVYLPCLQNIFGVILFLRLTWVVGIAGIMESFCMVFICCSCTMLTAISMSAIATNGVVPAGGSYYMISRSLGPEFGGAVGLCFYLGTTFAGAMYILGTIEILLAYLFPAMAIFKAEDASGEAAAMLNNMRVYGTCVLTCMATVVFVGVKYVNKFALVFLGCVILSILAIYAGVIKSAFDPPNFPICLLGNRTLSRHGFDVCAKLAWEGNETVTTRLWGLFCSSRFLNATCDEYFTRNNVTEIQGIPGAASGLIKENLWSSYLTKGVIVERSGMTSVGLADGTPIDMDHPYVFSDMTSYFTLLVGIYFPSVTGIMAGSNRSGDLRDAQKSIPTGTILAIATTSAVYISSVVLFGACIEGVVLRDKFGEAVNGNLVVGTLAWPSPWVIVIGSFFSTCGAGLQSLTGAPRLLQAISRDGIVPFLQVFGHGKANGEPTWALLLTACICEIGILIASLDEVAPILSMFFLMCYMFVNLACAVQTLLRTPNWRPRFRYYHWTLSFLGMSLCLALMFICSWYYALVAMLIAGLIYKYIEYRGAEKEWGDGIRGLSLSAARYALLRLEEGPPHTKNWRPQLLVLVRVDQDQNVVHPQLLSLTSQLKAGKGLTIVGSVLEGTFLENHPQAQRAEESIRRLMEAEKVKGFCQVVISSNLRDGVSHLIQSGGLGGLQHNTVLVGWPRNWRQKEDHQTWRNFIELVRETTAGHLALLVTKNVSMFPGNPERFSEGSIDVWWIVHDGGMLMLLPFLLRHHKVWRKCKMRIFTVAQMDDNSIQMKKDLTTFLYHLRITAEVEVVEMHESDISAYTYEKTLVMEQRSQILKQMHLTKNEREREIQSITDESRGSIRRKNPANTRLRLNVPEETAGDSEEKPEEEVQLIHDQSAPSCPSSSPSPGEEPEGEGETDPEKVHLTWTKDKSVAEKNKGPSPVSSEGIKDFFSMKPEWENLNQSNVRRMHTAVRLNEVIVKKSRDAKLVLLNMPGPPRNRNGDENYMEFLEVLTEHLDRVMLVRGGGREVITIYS
RAM network inh – inhibitors of the yeast RAM network | S. cerevisiae dse1pr::URA3 reporter, 5-FOA growth OD615, 2 d; analog-sensitive cbk1-as2 kinase mutant strain | inhibition, % at 50 µM | 190,000 compounds, 1.8% hits;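 active = inhibition above a set limit, 3 SD over mean compound inhibition, cut at about 8.4% in these data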;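 also: 0% = DMSO-only wells with no growth and 100% = 10 µM 1-NA-PP1 full growth; inhibition rescues growth on 5-FOA so higher OD means more RAM inhibition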
S1P4 antag – antagonists of human S1P4 receptor; 220,000 compounds, 0.26% hits; inhibition, % at 4.98 µM; O95977; S1P4-expressing cells, antagonist mode, reporter read-out; in the data active = inhibition above about 29%;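 also: 0% = wells stimulated with agonist and 100% = vehicle wells without agonist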
S1P4 ag – activates the human S1P4 receptor | activation, % at 4.98 µM | AID 1509 | 220,000 compounds, 0.35% hits | S1P4-expressing cell line, agonist reporter assay | O95977; in the data active = activation above about 11%;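 also: 0% = DMSO vehicle and 100% = reference agonist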
S1P3 antag – S1P3 (human) receptor antagonism | inhibition, % at 4.98 µM | Q99500 | CHO S1P3 NFAT-BLA reporter, FRET fluorescence, antagonist mode | 170,000 compounds, 0.27% hits;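 active = inhibition above the plate cutoff, the mean inhibition of test wells on that plate plus 3 SD, cut at about 28% in these data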;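 also: cells challenged with S1P at its EC80 of 0.8 µM; blue over green emission ratio from cleaved BLA substrate after 4 h stimulation; 0% = S1P-stimulated wells and 100% = unstimulated DMSO-only wells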
ROMK mod – modulators of human ROMK potassium channel; Tet-inducible ROMK, thallium flux fluorescence; actives lie on both sides; B-score at 10 µM; 130,000 compounds, 2% hits; AID 1918;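 active = signal ratio slope over the read window, or its plate-corrected B-score, at least 3 SD from the plate mean, either direction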;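 also: B-score of the F/F0 ratio slope over 7 to 12 s after thallium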
* marks the source's active call; other numbers are inactive results; . = not tested or not shown.

SMILES | KCC2 mod | RAM network inh | S1P4 antag | S1P4 ag | S1P3 antag | ROMK mod
O=C(NCc1ccccc1)C(=O)NCC1OCCN1C(=O)c1cccs1 (centres undefined) | -0.12 | 0 | -16 | 5 | -5 | .
CCCC(C)C(=O)OCC(=O)NCc1ccc(OC)c(OC)c1 (centres undefined) | 1.5 | 1 | -3 | 1 | -4 | -0.044
Cc1ccc(C)c(NC(=S)NCCSc2ccc(Cl)cc2)c1 | -0.012 | 8 | 8 | -2 | 17 | 0.48
O=C(/C=C/c1ccc2c(c1)OCO2)NCCSCc1cccc(Cl)c1 | 0.13 | 9.0* | 7 | -1 | . | 0.86
CC(C)(C)c1nc(SCC(=O)c2ccccc2)c2ccccc2n1 | 1.7 | 9.4* | -3 | 3 | 4 | -0.0069
S=C1Nc2ccccc2Sc2ccc(Cl)cc21 | 16* | 1 | -39 | 1 | -1 | 1.5
CCc1ccccc1NC(=O)CN(C)C(=O)CSc1nc2cc(Cl)ccc2s1 | 0.54 | 6 | 0 | 3 | -2 | 0.68
CCC(C(=O)OCC(=O)Nc1cccc(C(C)=O)c1)c1ccccc1 (centres undefined) | -1.1 | 3 | -12 | 0 | -15 | 0.097
CCc1ccc(/C=C2/SC(=S)N(CC(=O)Nc3nc4ccccc4s3)C2=O)cc1 | 4.9* | 3 | -12 | 2 | . | .
Cc1cccc(C)c1NC(=S)NC(=O)c1ccc(Br)o1 | 192* | 0 | -2 | 2 | 8 | 2.1*
O=C(CSc1nc(-c2ccccc2Cl)ns1)c1ccc(Cl)cc1 | -0.6 | 11* | -13 | 0 | -44 | .
CCN1CC=C2C(C#N)=C(N)C(C#N)(C#N)C(c3cc(Cl)ccc3Cl)C2C1 (centres undefined) | -0.72 | -1 | -2 | 2 | -15 | -4.8*
O=c1c2cccnc2[nH]c(=S)n1CCCN1CCN(c2ccc(F)cc2)CC1 | 6* | 1 | -4 | -2 | -8 | 0.038
CC(=O)Nc1ccc(Cc2nc3c([nH]2)c(=O)n(C)c(=O)n3C)cc1 | 0.64 | . | 2 | -1 | 8 | .
C#CCNC(=O)C1=C[C@H](c2coc3ccccc3c2=O)[C@@H](CCCO)[C@H](OCC)O1 | 1.5 | 0 | 0 | -1 | -18 | .
Cc1ccc(C)c(NC(=S)NNC(=O)c2csc(C(C)C)c2)c1 | 13* | 2 | 7 | -1 | . | .
Cc1cccc(OCCNC(=O)c2ccc(Oc3ccc(C(F)(F)F)cc3[N+](=O)[O-])cc2)c1 | 0.58 | 6 | -8 | 0 | . | .
C=CCOc1cccc(CNc2cccc(C(=O)O)c2)c1 | 0.82 | . | -1 | 0 | -1 | .
CNC(=S)Nc1sc2c(c1C(=O)OC)CCC2 | 52* | 3 | 8 | 2 | 1 | 6.3*
CCOCc1c(C(=O)OCC(=O)Nc2ccc(C)c(S(=O)(=O)N(C)C)c2)oc2ccccc12 | -1.4 | 8.7* | -22 | -1 | 3 | .
CCOC(=O)C1=C(C)N=c2s/c(=C/c3ccco3)c(=O)n2C1c1cccc(OC)c1 (centres undefined) | -0.85 | 9.5* | 10 | 1 | 9 | .
CC(C)(C)NC(=O)C(=O)NNC(=O)c1ccc(C(C)(C)C)cc1 | 54* | 0 | -14 | -1 | 8 | .
O=C(Nc1cccc(-c2nnc(-c3ccco3)o2)c1)c1ccccc1 | -1.1 | 5 | 4 | 2 | -10 | -0.015
O=S(=O)(c1ccc(C2CCCCC2)cc1)N1CCCC1 | 0.84 | 3 | -7 | -1 | . | .
C=CCc1cccc(CNc2nc3ccccc3n2CCC)c1O | 1 | 2 | 7 | -3 | 77* | 0.7
SMILES | KCC2 mod | RAM network inh | S1P4 antag | S1P4 ag | S1P3 antag | ROMK mod
O=C(/C=C/c1cn(-c2ccccc2)nc1-c1ccccc1)Nc1ccc(C(=O)O)cc1 | -2.8 | 8.9* | 6 | -3 | -8 | -0.18
CSc1ccc(C(=O)C2CCCN(S(=O)(=O)N(C)C)C2)cc1 (centres undefined) | -0.39 | 10* | -21 | 0 | 0 | -0.37
Cc1cc(C)c2nc(N3CCC(C(=O)N4CCN(c5ncccn5)CC4)CC3)sc2c1 | -1.6 | 0 | -1 | 0 | -9 | .
Cc1cccc(NC(=O)NCCc2ccc(Cl)cc2)c1 | -0.64 | 0 | -7 | 0 | 9 | -0.56
CC1CCc2c(sc3ncn(N)c(=N)c23)C1 (centres undefined) | -0.52 | . | -3 | 2 | 4 | -0.018
CCCCN(CCCC)C(=S)NC(=O)C(C)(C)C | 38* | 1 | 0 | 0 | 13 | .
CCCCOn1c(C)c(C(=O)OCC)c2c3nonc3ccc21 | -3.5* | . | 1 | 1 | 3 | .
Cc1csc(NC(=O)C(F)(F)F)n1 | -0.75 | 1 | -17 | 1 | -6 | -1.4
COc1ccc(C2=NN(C(C#N)c3ccc(OC)c(OC)c3)C(c3ccccc3)C2)cc1 (centres undefined) | 0.31 | 8.5* | 9 | 3 | . | 0.67
